# Measured values taken from PubChem BioAssay.
# Where “and” joins values, the source holds several entries; their conditions need not be identical. Equal values may be shown once. Calls of active or inactive are those of the source.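 The calls were made as follows, unless noted: active = z-score of at least 1.8 in each of two replicates, scored against plate mean and spread of sample wells; inactive = the rest.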
# Legend:
# [1] = P. berghei load reduction in hepatocytes – cell-based, HepG2, luciferase luminescence, HepG2 viability, primary screen (AID 624349; in the data active = parasite load remaining mostly below about 12%, no sharp cut-off; inactive = mostly above about 10%;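 also: 100% = mean of DMSO negative control wells on the same plate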); details: P. berghei liver stage in HepG2, luciferase luminescence, concentration not given here; parasite load remaining: stronger effect = lower value; viability: measured here: HepG2 viability without parasites
# [2] = Wnt pathway potentiators raising nuclear beta-catenin – imaging, WNT3A-conditioned medium, mouse C2C12, NPC library, primary screen (AID 1117326; in the data active = nuclear beta-catenin stimulation mostly above about 4.2%, no sharp cut-off; inactive = mostly below about 10%); details: stronger effect = higher value
# [3] = stimulators of insulin release from INS-1E, primary screen, cell-based, 5 mM glucose, NPC library (AID 1117329;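 active = compound raises insulin release from rat beta cells at 5 mM glucose, no numeric limit stated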); details: rat INS-1E insulin secretion, at 10 µM, stronger effect = higher value
# [4] = growth inhibition of GSK3B-pretreated HCT116 cells – cell-based, CellTiter-Glo, 0.2 to 20 µM (AID 1117336;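 active = compounds lowering colon cancer cell viability after pretreatment blocking the GSK3B kinase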); details: HCT116 viability after GSK3B inhibitor, at 20 µM, stronger effect = higher value
# [5] = inhibition of endothelial tube formation, primary screen, imaging, VEGF stimulated, CD31 staining, tube area, NPC library (AID 1117340;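 active = compound that reduces growth-factor-driven endothelial tube area in a mixed cell culture, no cutoff stated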); details: VEGF-stimulated ADSC/ECFC co-culture, at 10 µM, stronger effect = higher value
# [6] = GLP1 release stimulators, primary, NCI-H716, NPC library (AID 1117341;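 active = compound raises GLP1 secretion from the human gut endocrine cells, with no numeric limit stated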); details: NCI-H716 cells, at 10 µM, stronger effect = higher value
# [7] = HCT116 colon cancer cell growth inhibition, primary screen, CellTiter-Glo luminescence, NPC library (AID 1117342;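 active = compounds that lower survival of HCT116 colon cancer cells in the luminescence readout, no numeric limit stated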); details: at 20 µM (top of the series)
# [8] = reduced SW480 viability measured with CellTiter-Glo, NPC library, primary (AID 1117343;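 active = compounds that lower viability of the colon cancer cells in the luminescence readout, with no numeric limit stated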); details: CellTiter-Glo luminescence; at 20 µM (top of the series)
# [9] = NPC library primary testing for decreased DLD-1 cell viability via CellTiter-Glo (AID 1117346;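 active = compounds that lower survival of DLD-1 colon cancer cells in the luminescence readout, no cutoff given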); details: DLD-1 viability, CellTiter-Glo luminescence; at 20 µM (top of the series)
# [10] = MELAS cybrid and Rieske KO viability enhancers – cell-based, MELAS cybrids, Rieske KO mouse fibroblasts, CellTiter-Glo, primary screen (AID 1508586;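 active = mean z-score across replicates of 1.96 or higher in either the MELAS or the Rieske mutant cell line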;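 also: z relative to plate mean and SD of compound and empty wells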); details: low glucose
# [11] = galactose survival enhancers in mitochondrial complex I cybrids – cell-based, galactose medium, ATP luminescence, primary screen (AID 1645843); details: complex I mutant cybrid cells, 72 h, stronger effect = higher value;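 also: positive z means more ATP and so rescue of galactose-driven cybrid death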
# [12] = viability loss with induced miR-34 in A549 – imaging, A549 dox-inducible miR-34, nuclei and caspase counts, primary screen (AID 1347080;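 active = compounds whose cell count with miR-34 switched on is under 0.7 times the count with it off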); details: A549 miR-34 inducible, Hoechst nuclei count, 48 h
# [13] = EMT-state selective cytotoxicity in co-culture – imaging, PC-3E GFP, TEM4-18 mCherry, primary screen (AID 1345086;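 active = compounds killing one labelled cell type while sparing the other, by normalised counts and ratio limits, not self-fluorescent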;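 also: cells exposed to compound for 72 h before imaging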;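 as to red/green cell ratio (normalised): normalised mesenchymal count divided by normalised epithelial count so high means epithelial killing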); details: PC-3E GFP / TEM4-18 mCherry co-culture, imaging cell counts, at 1 µM
# [14] = system: Aerobactin synthetase IucA (Klebsiella pneumoniae hvKP1); assay: IucA enzyme inhibition, primary screen, biochemical, Spectrum library (AID 1346200; call rule not given here;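 also: 100% = wells without compound and 0% = wells lacking enzyme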); details: malachite green pyrophosphate, A620, at 8 µM, stronger effect = lower value
# [15] = molecular target: NAD(+) hydrolase SARM1 (Homo sapiens) (UniProt Q6SZW1); assay: blocking NAD cleavage by SARM1 SAM-TIR – cell lysate, NAD-Glo luminescence (AID 1508614;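 active = compound whose remaining NAD level is above about 45 nM, limit read from the data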;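 also: higher remaining NAD means stronger inhibition of SARM1 NADase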); details: SAM-TIR HEK293T lysate NADase, at 1 µM, stronger effect = higher value
# [16] = molecular target: Mitogen-activated protein kinase 7 (Homo sapiens) (UniProt Q13164); assay: Gal4-ERK5 driven luciferase induction – cell-based, HTS, primary screen (AID 1508626;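 active = luciferase signal above three times the same-plate solvent-only control wells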;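 also: luciferase driven by Gal4-ERK5 fusion binding five Gal4 sites before minimal TATA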); details: HeLa Gal4-ERK5 transactivation, 18 h, at 5 µM, stronger effect = higher value
# [17] = MELAS cybrid survival, CellTiter-Glo 48 h, stronger effect = higher value
# [18] = Rieske KO mouse fibroblast survival, CellTiter-Glo 72 h
# [19] = measured here: relative caspase fold change +Dox/-Dox
# [20] = measured here: total cells with miR-34 induction, stronger effect = lower value
# [21] = measured here: total cells without miR-34 induction
# Chain of Mitogen-activated protein kinase 7 (Homo sapiens) (Q13164 whole entry, looked up, the tested form may be a part): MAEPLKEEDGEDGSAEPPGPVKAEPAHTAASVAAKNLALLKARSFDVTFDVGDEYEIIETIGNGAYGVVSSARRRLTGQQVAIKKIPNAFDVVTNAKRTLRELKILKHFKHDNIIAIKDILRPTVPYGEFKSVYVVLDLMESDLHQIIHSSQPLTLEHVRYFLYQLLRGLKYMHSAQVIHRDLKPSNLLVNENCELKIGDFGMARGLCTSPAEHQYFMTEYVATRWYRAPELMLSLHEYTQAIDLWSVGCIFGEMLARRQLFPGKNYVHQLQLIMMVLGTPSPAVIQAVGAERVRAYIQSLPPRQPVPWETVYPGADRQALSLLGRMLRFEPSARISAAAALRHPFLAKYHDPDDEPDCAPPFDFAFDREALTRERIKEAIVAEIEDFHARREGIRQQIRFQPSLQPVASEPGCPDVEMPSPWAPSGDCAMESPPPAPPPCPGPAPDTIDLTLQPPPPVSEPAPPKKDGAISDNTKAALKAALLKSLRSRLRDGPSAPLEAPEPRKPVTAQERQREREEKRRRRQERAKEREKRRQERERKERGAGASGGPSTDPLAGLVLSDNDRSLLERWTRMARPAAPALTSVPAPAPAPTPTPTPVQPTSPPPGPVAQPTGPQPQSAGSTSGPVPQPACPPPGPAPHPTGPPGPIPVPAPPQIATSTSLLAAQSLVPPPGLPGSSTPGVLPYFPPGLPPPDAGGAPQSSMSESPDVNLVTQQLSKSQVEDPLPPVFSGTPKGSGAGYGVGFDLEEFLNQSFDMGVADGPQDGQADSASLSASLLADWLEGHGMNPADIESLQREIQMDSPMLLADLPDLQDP
# Chain of NAD(+) hydrolase SARM1 (Homo sapiens) (Q6SZW1 whole entry, looked up, the tested form may be a part): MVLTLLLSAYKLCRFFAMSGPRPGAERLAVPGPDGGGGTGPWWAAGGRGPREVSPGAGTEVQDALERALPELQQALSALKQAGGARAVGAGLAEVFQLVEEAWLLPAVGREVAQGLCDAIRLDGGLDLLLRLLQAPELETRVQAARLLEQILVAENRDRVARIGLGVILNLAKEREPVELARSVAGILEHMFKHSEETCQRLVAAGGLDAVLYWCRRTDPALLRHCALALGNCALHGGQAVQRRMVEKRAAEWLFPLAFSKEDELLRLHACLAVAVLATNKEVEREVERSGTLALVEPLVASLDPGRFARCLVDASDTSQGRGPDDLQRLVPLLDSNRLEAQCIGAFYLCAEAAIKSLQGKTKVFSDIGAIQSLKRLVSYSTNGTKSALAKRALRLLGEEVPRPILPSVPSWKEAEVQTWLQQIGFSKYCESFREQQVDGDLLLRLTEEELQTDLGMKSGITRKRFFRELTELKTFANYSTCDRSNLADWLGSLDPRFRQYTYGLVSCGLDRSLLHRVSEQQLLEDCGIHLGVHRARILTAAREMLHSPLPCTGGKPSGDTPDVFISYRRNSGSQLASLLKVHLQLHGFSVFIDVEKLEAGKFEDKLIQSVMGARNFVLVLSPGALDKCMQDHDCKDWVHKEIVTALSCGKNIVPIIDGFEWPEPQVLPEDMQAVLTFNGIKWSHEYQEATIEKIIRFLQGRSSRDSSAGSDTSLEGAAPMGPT
structure (smiles),measurement,setting,value
CCOC(=O)c1cncn1C(C)c1ccccc1 (stereo not given),parasite load remaining,[1],51% (inactive) and 69.2% (inactive)
same,viability,[1],95.5% and 111%
same,nuclear beta-catenin stimulation,[2]; at 10 µM,1.8% (inactive)
same,nuclear beta-catenin stimulation,"[2]; stimulation, at 2 µM",3.6%
same,insulin secretion stimulation,[3],-0.5% (inactive)
same,viability decrease,[4],-7.2% (inactive)
same,tube area decrease,[5],11% (inactive)
same,GLP1 secretion stimulation,[6],-1.9% (inactive)
same,inhibition of viability,[7],-15.8% (inactive)
same,viability decrease (inhibition),[8],22.4% (inactive)
same,viability decrease (inhibition),[9],-22.4% (inactive)
same,z-score,[10]; [17],-0.441 (inactive)
same,z-score,[10]; [18],0.585
same,z-score,[11],0.035 (inactive) and 0.295 (inactive)
CN1C(=O)COc2c(C(=O)NC3CN4CCC3CC4)cc(Cl)cc21 (stereo not given),parasite load remaining,[1],118% (inactive)
same,viability,[1],75.1%
same,nuclear beta-catenin stimulation,[2]; at 10 µM,3.8% (inactive)
same,nuclear beta-catenin stimulation,"[2]; stimulation, at 2 µM",3.8%
same,insulin secretion stimulation,[3],1.3% (inactive)
same,viability decrease,[4],-9.5% (inactive)
same,tube area decrease,[5],-0.8% (inactive)
same,GLP1 secretion stimulation,[6],0% (inactive)
same,inhibition of viability,[7],5.23% (inactive)
same,viability decrease (inhibition),[8],18.3% (inactive)
same,viability decrease (inhibition),[9],-7.8% (inactive)
same,fold change,[12]; stronger effect = lower value,0.858 (inactive)
same,fold change,[12]; [19],1.27
same,cell count,[12]; [20],8690
same,cell count,[12]; [21],10100
same,z-score,[11],0.255 (inactive)
COc1cc(N)c(Cl)cc1C(=O)NC1CN2CCC1CC2 (stereo not given),parasite load remaining,[1],103% (inactive)
same,viability,[1],107%
same,nuclear beta-catenin stimulation,[2]; at 10 µM,-1.2% (inactive)
same,nuclear beta-catenin stimulation,"[2]; stimulation, at 2 µM",0%
same,insulin secretion stimulation,[3],3% (inactive)
same,viability decrease,[4],0.8% (inactive)
same,tube area decrease,[5],-1.2% (inactive)
same,GLP1 secretion stimulation,[6],6.7% (inactive)
same,inhibition of viability,[7],15.8% (inactive)
same,viability decrease (inhibition),[8],-5.8% (inactive)
same,viability decrease (inhibition),[9],1.7% (inactive)
same,fold change,[12]; stronger effect = lower value,0.946 (inactive)
same,fold change,"[12]; stronger effect = lower value, cell number ratio, induced over uninduced",0.971 (inactive)
same,fold change,[12]; [19],1.7 and 0.526
same,cell count,[12]; [20],9370 and 10300
same,cell count,[12]; [21],9910 and 10600
same,z-score,[11],0.86 (inactive) and -0.355 (inactive)
O=P1(NCCCl)OCCCN1CCCl (stereo not given),parasite load remaining,[1],91% (inactive) and 76.7% (inactive) and 18.8% (inactive)
same,viability,[1],94% and 95.7% and 66%
same,nuclear beta-catenin stimulation,[2]; at 10 µM,1.1% (inactive)
same,nuclear beta-catenin stimulation,"[2]; stimulation, at 2 µM",0.8%
same,insulin secretion stimulation,[3],2.9% (inactive)
same,viability decrease,[4],-25.5% (inactive)
same,tube area decrease,[5],9.8% (inactive)
same,GLP1 secretion stimulation,[6],-0.1% (inactive)
same,inhibition of viability,[7],7.23% (inactive)
same,viability decrease (inhibition),[8],-16.8% (inactive)
same,viability decrease (inhibition),[9],-5.2% (inactive)
same,red/green cell ratio (normalised),[13]; actives lie on both sides,1.03 (inactive)
same,normalised cell number,[13]; measured here: epithelial PC-3E GFP cell survival,1.08
same,normalised cell number,[13]; measured here: mesenchymal TEM4-18 mCherry cell survival,1.11
same,activity remaining,[14],114% (inactive)
same,z-score,[10]; [17],-0.402 (inactive) and 0.719 (inactive) and 0.667 (inactive)
same,z-score,[10]; [18],-0.0632 and -0.341 and -0.186
same,remaining NAD,[15],10 nM (inactive)
same,luciferase signal,[16],44 AU (inactive)
same,z-score,[11],0.08 (inactive)
CN[C@@H]1C[C@@H](c2ccc(Cl)c(Cl)c2)c2ccccc21,parasite load remaining,[1],4.35% (inactive)
same,viability,[1],29.3%
same,nuclear beta-catenin stimulation,[2]; at 10 µM,63.1% (active)
same,nuclear beta-catenin stimulation,"[2]; stimulation, at 2 µM",1.4%
same,insulin secretion stimulation,[3],6.2% (inactive)
same,viability decrease,[4],99.9% (active)
same,tube area decrease,[5],108% (active)
same,GLP1 secretion stimulation,[6],-0.3% (inactive)
same,inhibition of viability,[7],100% (active)
same,viability decrease (inhibition),[8],103% (active)
same,viability decrease (inhibition),[9],102% (active)
same,fold change,[12]; stronger effect = lower value,0.889 (inactive) and 0.782 (inactive)
same,fold change,[12]; [19],0.588 and 1.76
same,cell count,[12]; [20],306 and 538
same,cell count,[12]; [21],344 and 689
same,z-score,[10]; [17],-1.52 (inactive)
same,z-score,[10]; [18],-1.03
same,z-score,[11],-1.29 (inactive) and -0.78 (inactive)
